Shiga inhibitor: A qHTS for Small Molecule Inhibitors of Shiga Toxin; inhibition, % at 38.7 µM; AID 2315, 2010; Vero cells, Shiga toxin protein synthesis inhibition reporter; actives 9.2% (n = 290,000); in the data active = inhibition mostly above about 28%, no sharp cut-off; inactive = mostly below about 43%; note: 0% is about no effect
Pf growth 96h: Primary qHTS for delayed death inhibitors of the malarial parasite plastid, 96 hour incubation; P. falciparum luciferase reporter growth, 96 h; Potency, µM (doses to about 28.7 µM), for the others: top-dose activity change, negative = inhibition, actives largely listed as inhibitors; actives 6.9% (n = 320,000); AID 504834, 2011; note: potency is the fitted concentration of half-maximal effect; % is set by controls: 0 for no effect and ±100 for the full control effect
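Two parasite generations (96 h, 37 C, 5% CO2) of compound exposure in infected erythrocytes (0.05% parasitemia, 2% hematocrit). Luciferase-reporter P. falciparum; decreased luminescence indicates inhibited growth, aimed at apicoplast-acting delayed death.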
CHX counter: Cycloheximide Counterscreen for Small Molecule Inhibitors of Shiga Toxin | max response, % | actives 12% (n = 300,000) | AID 2314, 2010 | cell reporter, cycloheximide protein synthesis inhibition counterscreen; in the data active = max response mostly above about 13%, no sharp cut-off; inactive = mostly below about 14%; note: read at 38.3 µM for the half of the compounds with a filed dose; 0% is about no effect
HCMV antiviral: qHTS Assay for inhibitors of the human cytomegalovirus (HCMV); HFF cells, HCMV-luciferase reporter, 72 h; stronger effect = lower value; AID 1259415, 2018; actives 4.5% (n = 410,000); activity change, negative = inhibition, % at 57.5 µM; in the data active = activity change below about -60%; inconclusive = no clear call, values can overlap the other calls; inactive = above about -39%; note: % is set by controls: 0 for no effect and ±100 for the full control effect
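Compounds were evaluated in HFFs infected with an HCMV luciferase reporter virus (MOI 1 PFU/cell). Luciferase in lysates collected 72 h post infection served as the replication measure.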
Pf growth 48h: Primary qHTS for delayed death inhibitors of the malarial parasite plastid, 48 hour incubation; P. falciparum luciferase growth in erythrocytes, 48 h; Potency, µM (highest dose often 28.7 µM), for inactives: at the top dose activity change, negative = inhibition, most hits filed as inhibitors; actives 5.9% (n = 310,000); AID 504832, 2011; note: potency is the fitted concentration of half-maximal effect; % is set by controls: 0 for no effect and ±100 for the full control effect
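Read-out is firefly luciferase luminescence from an integrated reporter in P. falciparum, so falling signal marks reduced parasite growth. Infected erythrocytes were at 2% hematocrit and 0.1% parasitemia (final) in Albumax-supplemented RPMI 1640.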
Starred values were filed as active, the others as inactive; ? = inconclusive; / = no result shown; + = active, no number; ! = not active in a repeat; [ ] = dose if it differs, or a comment. Only some compounds are listed: those with a hit (about 20% of all), similar ones and a draw of the others. Unless noted, calls come from the whole dose curve; as a rule, active = well fitted inhibition curve with a large enough effect; inconclusive = small, poorly fitted or top-dose-only effect, or another doubt; inactive = no such curve, though single readings can be large or run the other way.

SMILES	Shiga inhibitor	Pf growth 96h	CHX counter	HCMV antiviral	Pf growth 48h
Cc1ccc(NC(=O)c2ccc(C)cc2)cc1	/	163%	/	88	129%
CCOC(=O)Cc1nnc2c(Nc3ccc(Cl)cc3)nc3nonc3n12	-5	/	-1	-74*	?
CCOC(=O)C1CCCN(C(=O)CN2C(=O)COc3ccc(C(C)(C)C)cc32)C1 (stereo not given)	-20	/	-6	-30	?
O=Cc1cn(Cc2ccc([N+](=O)[O-])cc2)c2ccccc12	-16	8%	-3	38	7%
COc1ccc2nc(N3CCC(C)CC3)c(C#N)cc2c1	92*	/	44*	32	107%
Cc1cccc(C)c1NC(=O)CCCn1nc(C)c2c(C)n(-c3ccccc3)nc2c1=O	-2	12µM*	-1	-14	-16%
O=C(/C=C/c1ccc(-c2ccccc2[N+](=O)[O-])o1)c1ccccc1	96*	-20%	51*	43	-1%
CN(C)/C=C1\N=C(c2ccc(Cl)cc2Cl)OC1=O	20	/	21*	14	/
Cc1ccc(NS(=O)(=O)c2cc(-c3cc(C)no3)ccc2C(C)C)nc1	-1	-29%	11	-1	-7%
O=C(Nc1ccc(Cl)cc1)C1CCN(S(=O)(=O)c2ccc(Br)s2)CC1	/	/	/	-96*	/
Cc1ccc(CCC(=O)Nc2ccc([N+](=O)[O-])cc2)o1	26	17%	2	0	?
COc1ccccc1CCNC(=O)C(=O)NCC1OCCN1S(=O)(=O)c1cccs1 (stereo not given)	25*	?	34*	22	-16%
Cc1cccc(C(=O)Nc2ccc(NC(=O)Cc3ccc(Cl)cc3)cc2)c1	-6	12µM*	-3	-16	16%
Cc1ccc(C(=O)N2CC(=O)Nc3ccc(F)cc3C2c2ccccc2)cc1[N+](=O)[O-] (stereo not given)	-2	?	4	?	9.3µM*
COc1ccc(Oc2nc(-c3ccccc3)ncc2S(=O)(=O)c2ccccc2)cc1	-3	?	-2	-35	15µM*
CCCCCc1c(C)nc(NCc2ccccc2)[nH]c1=O	8	/	16	-14	2.1µM*
C[C@]12CCC(=O)C=C1CC[C@@H]1[C@@H]2[C@@H](O)C[C@@]2(C)[C@H]1CC[C@]2(O)C(=O)COC(=O)CCC(=O)O	3	12µM*!	1	14	13µM*!
Cn1c(=O)[nH]c(=O)c2c1nc(N1CCCC1)n2CCCSc1nnnn1-c1ccccc1	-11	6.6µM*	-4	46	?
Cc1ccc(OCC(=O)Nc2cc(NC(=O)COc3ccc(C)c(C)c3)cc(C(=O)O)c2)cc1C	9	39%	1	4	32%
CCC(C)(C)n1nnnc1CN(Cc1ccc(Cl)cc1)Cc1ccco1	12	?	1	-64*	10µM*
c1ccc(CN2CCN(c3nc(N4CCOCC4)c4ccccc4n3)CC2)cc1	/	/	/	-2	/
CCCN(CC1CC1)c1cc2c(c3c1ccn3C)C1CCC2C1 (stereo not given)	/	/	/	-62*	/
COc1ccc(NC(=O)N2CCc3ccccc3C2)c(OC)c1	36*	38%	16*	-29	3%
O=C(COc1ccccc1[N+](=O)[O-])Nc1cc(-c2nc3cc(Cl)ccc3o2)ccc1Cl	/	/	/	48	/
COCC1CCCN(C(=O)c2cc(COc3ccc(C(C)=O)cc3)on2)C1 (stereo not given)	/	/	/	65	/
SMILES	Shiga inhibitor	Pf growth 96h	CHX counter	HCMV antiviral	Pf growth 48h
Cc1ccccc1NC(=O)c1c2c(nc3ccccc13)CCC2	-10	-21%	-4	-71*	15%
O=[N+]([O-])c1ccc(N2CCN(CCOCCO)CC2)c([N+](=O)[O-])c1	14	-2%	0	8	31%
CC1CCCN(C(=O)c2cc(S(=O)(=O)N3CCCCC3)c[nH]2)C1 (stereo not given)	-10	4%	1	-38	3%
CN1CCN(C(=O)C[C@H]2CC[C@H]3[C@@H](COC[C@@H](O)CN3C(=O)C3CCCC3)O2)CC1	/	/	/	-21	/
CCc1cccc2cc3c(N)c(C(=O)Nc4ccc(S(=O)(=O)N5CCCC5)cc4)sc3nc12	-13	?	-2	-27	12µM*
COc1ccccc1N1CCN(C(=O)c2c3c(nc4ccccc24)C(=O)N(C2CCCCC2)C3)CC1	/	/	/	32	/
C=C[C@@H]1C[C@@]1(C)[C@@H](NP(=O)(c1ccccc1)c1ccccc1)c1ccccc1	-22	?	-5	-34	?
O=C(NCCCN1CCOCC1)c1sc2ccccc2c1Cl	47*	-5%	39*	18	29%
O=C(Cn1nnc(-c2ccc(N3CCOCC3)cc2)n1)N1CCOCC1	34*	268%	34*	/	129%
COc1ccc(-n2nc([N+](=O)[O-])c(=NCCc3ccc(C)cc3)n2O)cc1	47	?	5	0	26%
O=S(=O)(NCCSc1nnnn1-c1ccccc1)c1cccs1	43*	-1%	33*	-81*	42%
Cc1ccc(N(C)S(=O)(=O)c2cccc(C(=O)Nc3ccc(N4CCOCC4)cc3)c2)cc1	/	10µM*	/	?	?
COc1ccc(C(O)c2nc3ccccc3n2C)cc1OC (stereo not given)	-9	2%	-5	-88*	10%
C=C(C)Cc1c(C)c(C#N)c2nc3ccccc3n2c1N1CCCCC1	-16	?	-2	?	/
CC(=O)Nc1ccc(NC(=O)CSc2nc(C)nc3sc(C)c(C)c23)cc1	-10	79%	-3	-16	-3%
COc1ccc(C2(C(=O)Nc3ccc(S(=O)(=O)Nc4nc(C)cc(C)n4)cc3)CCCC2)cc1OC	-19	146%	0	4	-16%
CC(C)c1ccc(N2C(=O)N(Cc3cccc([N+](=O)[O-])c3)c3ccccc3S2(=O)=O)cc1	/	/	/	-34	/
COc1ccc(-n2c(SCC(=O)NCC3CCCO3)nc3c([nH]c4ccccc43)c2=O)cc1OC (stereo not given)	-6	?	3	57	?
CC1CCN(c2nn3c(=O)c(C(=O)NCCCOC(C)C)cnc3s2)CC1	/	/	/	12	/
COc1ccc(/C=C/C(=O)NC2CCCCC2C)cc1 (stereo not given)	/	?	12	50	4%
C#CCOCCOCCOCCNc1nc(N2CCN(C(=O)C(Cc3ccc(O)cc3)n3cc(C(N)CC(C)C)nn3)CC2)nc(N2CCN(C(=O)C(Cc3cc4ccccc4[nH]3)n3cc(C(N)Cc4ccc(O)cc4)nn3)CC2)n1 (stereo not given)	-19	13µM*	-1	/	?
Cc1c(N=C2NN=C(c3ccc(Cl)cc3)CS2)c(=O)n(-c2ccccc2)n1C	26	?	30	-23	?
CCc1ccccc1OCC(=O)Nc1ccc(F)c(S(=O)(=O)N2CCOCC2)c1	/	13µM*	/	-22	?
O=C(Nc1ccc2c(c1)CN(Cc1ccc(CO)o1)CC2)c1ccc(C(F)(F)F)cc1	35	66%	44*	?	?
CCOC(=O)C1(C)CCCN(C(=O)c2ccc(F)cc2Cl)C1 (stereo not given)	/	/	/	-1	/

Screens from PubChem BioAssay.
